F508del corr = correctors of CFTR F508del function in bronchial epithelial cells | CFBE cells, YFP halide quenching; stimulated with forskolin plus potentiator P3; % fluorescence drop versus neutral controls | 0.36% of 350,000 active | activity (quench increase), % at 7.58 µM;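 active = mean added fluorescence quench of at least 8% versus neutral control, with both replicates also reaching 8%; inconclusive = only one of the mean or replicate conditions met; inactive = mean below 8% and not both replicates reaching 8%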;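 note: cells transiently co-express mutant CFTR-F508del with the halide-sensitive YFP; corrector assay measuring rescue of mutant channel to the surface after 24 h compound exposure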
RAD52 inh = inhibitors of human RAD52 DNA annealing; P43351; 0.46% of 360,000 active; recombinant RAD52 DNA annealing, FRET fluorescence; inhibition, % at 18.7 µM; AID 651710;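 active = every replicate showing at least 50% inhibition; inconclusive = mean inhibition at least 50% but not in every replicate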
Target sequence (P43351 whole entry, looked up): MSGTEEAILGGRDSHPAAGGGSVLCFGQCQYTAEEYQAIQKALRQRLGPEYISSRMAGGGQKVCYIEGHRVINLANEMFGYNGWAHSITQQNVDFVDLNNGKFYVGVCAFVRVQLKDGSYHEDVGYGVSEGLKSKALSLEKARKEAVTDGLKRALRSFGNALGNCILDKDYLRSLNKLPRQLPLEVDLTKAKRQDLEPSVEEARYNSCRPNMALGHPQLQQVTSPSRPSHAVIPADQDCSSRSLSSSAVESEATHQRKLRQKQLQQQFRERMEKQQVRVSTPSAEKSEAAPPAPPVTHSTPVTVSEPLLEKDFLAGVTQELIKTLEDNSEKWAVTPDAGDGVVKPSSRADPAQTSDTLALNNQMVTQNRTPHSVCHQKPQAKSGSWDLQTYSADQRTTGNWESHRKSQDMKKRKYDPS
PvdQ inh = blocks Pseudomonas aeruginosa PvdQ acylase activity. inhibition, % at 10 µM. purified PvdQ acylase, fluorescence plate reader. AID 488965. 0.063% of 340,000 active; in the data active = inhibition above about 30%, passing the limit was not always enough; inconclusive = no clear call, values can overlap the other calls;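 note: 0% = vehicle neutral wells and 100% = reference inhibitor wells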
RAD54 inh = inhibitors of human RAD54 branch migration; 0.14% of 360,000 active; RAD54 Holliday junction branch migration, FAM/BHQ fluorescence; inhibition, % at 10.4 µM; Q92698;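 active = mean normalized replicate activity at least 40 and at least half of replicates scoring 40 or more; inconclusive = only one of the two criteria met; inactive = mean below 40 and under half of replicates reaching 40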;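 note: 0% = median of neutral control wells and 100% = median of positive control wells; inhibitors cause a drop in the FAM fluorescence signal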
dFosB act-1 = activators of mouse delta FosB homodimer; P13346; purified delta FosB, TAMRA-CDK5 oligo fluorescence polarization; percent of positive-control signal above neutral wells; activation, % at 25 µM; 0.99% of 340,000 active;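 active = mean activation above about 17%, with every replicate also reaching it, limit read from the data, passing the limit was not always enough; inconclusive = only one of the two conditions met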
N-glyco inh = blocks N-linked glycosylation in D54 reporter cells. D54 ERlucT glycosylation luciferase reporter, 24 h; percent of 100 nM tunicamycin response. AID 588692. reporter increase, % at 12.5 µM. 0.23% of 360,000 active;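 active = mean luciferase reporter signal, scaled so untreated is 0 and the glycosylation-blocking control 100, at or above a set limit in every replicate; inconclusive = mean reaches the limit but not every replicate does; inactive = mean below the limit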;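 note: luciferase carries N-glycosylation sites so blocking glycosylation raises the light; 0% = median of neutral control wells and 100% = median of 100 nM tunicamycin wells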
dFosB act-2 = enhances mouse delta FosB homodimer binding to DNA; shares compounds with dFosB act-1; purified delta FosB, TAMRA-CDK5 oligo fluorescence polarization; normalised: neutral wells 0, positive control 100; activation, % at 24.9 µM; 2,400 tested, under 10 active;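 active = highest replicate activation at or above 34% and every replicate reaching that threshold; inconclusive = meets only one of the two criteria; inactive = meets neither criterion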;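 note: higher polarization means more probe DNA bound by delta FosB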
Active calls of the source: *. Most compounds without a hit are left out; they make up all but 1.5% or so of the library.

Screening CC(C)C[C@H]1CNC(=S)N1CC1CCCN1C[C@H](Cc1ccccc1)N1C[C@H](Cc2ccc(O)cc2)N(CC2CCCCCC2)C1=S (stereo partly specified) returned F508del corr 0, RAD52 inh -14, PvdQ inh -28, RAD54 inh 1, dFosB act-1 57*, N-glyco inh -10 and dFosB act-2 7.
For COc1ccc2c3c(n(C)c2c1)[C@@H](CO)N(Cc1ccccc1F)CC31CN(C(=O)C2CCCC2)C1 the results were F508del corr 2 and RAD52 inh -5.
Screening CCn1c(CNC(=O)Cc2ccc(OC)cc2)nnc1SCC(=O)c1ccccc1 returned F508del corr 1, RAD52 inh -17, PvdQ inh -14, dFosB act-1 -5 and N-glyco inh -1.
Screening COc1ccc2nc(NC(=O)Nc3cccc4ccccc34)sc2c1 returned F508del corr 3, RAD52 inh -40, PvdQ inh 0, dFosB act-1 57*, N-glyco inh 2 and dFosB act-2 1.
For O=C(C[C@@H]1CC[C@@H]2[C@H](COC[C@@H](O)CN2Cc2ccc3c(c2)OCO3)O1)Nc1ccc(-c2ccccc2)cc1 the results were F508del corr 3 and RAD54 inh -6.
NC(=O)c1nsc(C(=O)N(c2ccccc2)C(C(=O)NCc2ccc(F)cc2)c2ccc(O)cc2)c1N (stereo unspecified) was read as F508del corr -1, RAD52 inh -8, PvdQ inh -13, RAD54 inh 4, dFosB act-1 44*, N-glyco inh -4 and dFosB act-2 3.
For COc1ccc(CCC(=O)OCC(=O)N(C)c2c(N)n(Cc3ccccc3)c(=O)[nH]c2=O)cc1 the results were F508del corr 3, RAD52 inh -15, PvdQ inh -14, RAD54 inh -7, dFosB act-1 -4 and N-glyco inh -1.
`CCc1nnc(NC(=O)CSc2nc(N)c(NC(=O)c3ccc(OC)cc3)c(=O)[nH]2)s1` gave F508del corr -1, RAD52 inh -21, PvdQ inh -8, RAD54 inh 15, dFosB act-1 48*, N-glyco inh 2 and dFosB act-2 -4.
For CC(=O)c1ccc(NC(=O)c2ccc(NC(=O)c3ccco3)cc2)cc1 the results were PvdQ inh 9, RAD54 inh -4, dFosB act-1 93*, N-glyco inh -7 and dFosB act-2 2.
Screening O=C(Nc1ccncc1)Nc1ccc(F)c(Cl)c1 returned F508del corr 4, RAD52 inh -13, PvdQ inh 5, RAD54 inh -3, dFosB act-1 -6 and N-glyco inh -4.
Cc1ccc(C(=O)NCCNc2nc3cc(C)c(C)cc3cc2C)cc1 was read as PvdQ inh 4, RAD54 inh -3, dFosB act-1 41*, N-glyco inh -2 and dFosB act-2 1.
`CN1CCN(c2nc(Nc3ccc(F)cc3)nc(Nc3ccc(F)cc3)n2)CC1` gave F508del corr -3, RAD52 inh 6, PvdQ inh 8, RAD54 inh 12, dFosB act-1 40*, N-glyco inh 4 and dFosB act-2 -2.
For C[C@@H]1COC(=O)[C@H](Cc2ccc(F)cc2)CC/C=C/C[C@@H](CC(=O)N[C@@H](CO)Cc2ccccc2)C(=O)N1 the results were F508del corr -3, RAD52 inh 2, PvdQ inh -3, RAD54 inh -3, dFosB act-1 6 and N-glyco inh 2.
`NC(=O)CC(NC(=O)Cc1cccc2ccccc12)c1ccc(NCc2ccccc2)c([N+](=O)[O-])c1` (stereo unspecified) gave F508del corr 0, RAD52 inh -13, PvdQ inh -8, RAD54 inh -3, dFosB act-1 47*, N-glyco inh 0 and dFosB act-2 2.
For Cc1ccc(-n2c(SCC(=O)NCc3ccco3)nc3sc(C)c(C)c3c2=O)cc1 the results were PvdQ inh 3, RAD54 inh -6, dFosB act-1 31*, N-glyco inh -2 and dFosB act-2 2.
O=C(Nc1ccc2c(c1)CCC2)c1cc(S(=O)(=O)N2CCN(c3ccccc3)CC2)ccc1Cl was read as PvdQ inh -15, dFosB act-1 24*, N-glyco inh -5 and dFosB act-2 3.
For COc1ccccc1-c1cc(C(=O)Nc2ccc(F)cc2F)no1 the results were PvdQ inh -10, RAD54 inh 5, dFosB act-1 25*, N-glyco inh 0 and dFosB act-2 2.
`O=C1CC(C(=O)Nc2ccc(Cl)cc2)n2ncnc2N1` (stereo unspecified) gave F508del corr -1, RAD52 inh -17, PvdQ inh 2, dFosB act-1 0 and N-glyco inh 2.
Screening Cn1nnc(NC(=S)NC(=O)c2ccc(-c3ccc(Br)cc3)o2)n1 returned F508del corr 1, RAD52 inh -18, PvdQ inh -13, RAD54 inh 7, dFosB act-1 33*, N-glyco inh 2 and dFosB act-2 1.
`COc1ccc(NC(=O)c2cn(C)c(=O)c3cc(OC)c(OC)cc23)c(OC)c1` gave F508del corr -1, RAD52 inh -7, PvdQ inh -10, RAD54 inh 21, dFosB act-1 20*, N-glyco inh 1 and dFosB act-2 2.
For COc1cccc(NC(=S)NC(=O)/C=C/c2ccc(F)cc2)c1 the results were F508del corr 2, RAD52 inh -12, PvdQ inh 1, RAD54 inh 2, dFosB act-1 34*, N-glyco inh -2 and dFosB act-2 -1.
Screening O=C(O)C[C@H]1C[C@H]2c3cc(NC(=O)NC4CCCCC4)ccc3O[C@H]2[C@@H](CO)O1 returned F508del corr 0, RAD52 inh 0 and RAD54 inh -6.
`O=C(c1cccc(F)c1)N1CC[C@@H]2[C@H]1c1cc(-c3ccccc3F)ccc1N[C@@H]2CO` gave F508del corr 0 and RAD54 inh -5.
`Cc1ccc(-n2nnnc2SCC(=O)Nc2cccnc2Cl)cc1` gave PvdQ inh -8, RAD54 inh -22, dFosB act-1 0 and N-glyco inh -2.
Screening CCCCNC(=O)CCC(=O)Nc1ccc2nc(N3CCN(C)CC3)cc(C)c2c1 returned F508del corr 0, RAD52 inh -2, PvdQ inh 1, RAD54 inh 6, dFosB act-1 -5 and N-glyco inh 0.
C[C@H]1CN([C@@H](C)CO)C(=O)c2cc(NC(=O)C3CC3)ccc2O[C@@H]1CN(C)Cc1ccc2c(c1)OCO2 was read as F508del corr 2, RAD52 inh 2 and RAD54 inh -7.
`O=C(CSc1nc2ccccc2c(=O)n1-c1ccccc1)NCc1ccco1` gave PvdQ inh -18, RAD54 inh -4, dFosB act-1 -4 and N-glyco inh 0.

Bioassay records as filed in PubChem.
